Rows were chosen to be rich in hits. Some 2.4% of all compounds tested hit in one or more screens of this group.
D2 antag = HTS Assay for Allosteric Antagonists of the Human D2 Dopamine Receptor: Primary Screen for Antagonists; D(2) dopamine receptor (Homo sapiens), P14416; HEK293 TREx D2 cells, calcium flux, dopamine EC80; inhibition, % at 10 µM; hit rate 2% among 340,000; in the data active means inhibition above about 30%; inactive means below that, where a call was filed
Target sequence (P14416 whole entry, looked up): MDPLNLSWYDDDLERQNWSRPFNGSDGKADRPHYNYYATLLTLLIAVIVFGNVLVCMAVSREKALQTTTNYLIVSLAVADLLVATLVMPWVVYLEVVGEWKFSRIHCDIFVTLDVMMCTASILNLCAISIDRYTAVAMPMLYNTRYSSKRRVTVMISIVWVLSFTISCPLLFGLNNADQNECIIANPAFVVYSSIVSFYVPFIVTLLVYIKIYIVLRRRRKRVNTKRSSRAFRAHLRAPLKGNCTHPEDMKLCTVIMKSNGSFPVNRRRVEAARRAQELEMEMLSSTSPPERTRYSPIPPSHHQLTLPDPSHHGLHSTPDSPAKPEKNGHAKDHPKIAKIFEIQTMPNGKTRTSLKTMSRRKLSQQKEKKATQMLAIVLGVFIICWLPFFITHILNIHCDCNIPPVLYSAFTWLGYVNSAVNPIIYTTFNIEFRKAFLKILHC
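Measurement of antagonist activity uses fluorescent calcium dye in inducible HEK293 T-REx D2 cells: 10 s baseline, compound addition with 180 s read, EC80 dopamine addition with a further 180 s read.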
D2 ag-1 = Beta-Arrestin HTS for Positive Allosteric Modulators of the Human D2 Dopamine Receptor: Agonists; activation, % (test concentration not listed); AID 624465, 2012; DiscoveRx PathHunter D2 beta-arrestin, luminescence, 90 min; 100% = 57 uM dopamine signal; D(2) dopamine receptor (Homo sapiens), P14416; hit rate 0.084% among 360,000; in the data active means activation above about 40%; inconclusive means between about 15% and that limit
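Agonist mode: compounds alone added to overnight-plated D2 PathHunter cells for 90 min at 37 C, with 57 uM final dopamine (EC100) defining full response. Beta-arrestin recruitment detected by chemiluminescent reagent, read after 1 h at ambient temperature.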
D2 PAM-1 = Beta-Arrestin HTS for Positive Allosteric Modulators of the Human D2 Dopamine Receptor: Potentiators | DiscoveRx D2 beta-arrestin cells, luminescence, 90 min; 100% = 57 uM dopamine signal | D(2) dopamine receptor (Homo sapiens), P14416 | hit rate 0.23% among 360,000 | potentiation, % (concentration not given with the values) | AID 624464, 2012; in the data active means potentiation above about 50%; inconclusive means mostly about 30% to 49%
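PathHunter D2 cells, attached overnight at 37 deg C, received compound in DMSO plus dopamine at EC20 (50 nM final) for 90 min at 37 deg C. Beta-arrestin recruitment was read as luminescence after 1 h with detection reagent at ambient temperature.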
D2 ag-2 = HTS Assay for Allosteric Agonists of the Human D2 Dopamine Receptor: Primary Screen for Agonists. activation, % at 2 µM. hit rate 0.53% among 340,000. HEK293 T-REx D2 cells, calcium flux agonist mode;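 active means activation over 3 SD above normal in the single-dose calcium agonist read, cut at about 30% in these data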
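HEK293 Trex D2 cells, tetracycline-induced, o/n 30 C 5% CO2; no-wash Ca dye, RT 30–90 min; 10-cycle baseline, 23 nl cpd added, kinetic Ca read 180 s; agonist hits = positive Ca response.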
D2 PAM-2 = HTS Assay for Positive Allosteric Modulators of the Human D2 Dopamine Receptor: Primary Screen for Potentiators; potentiation, % at 10 µM; AID 485347, 2010; HEK293 T-REx D2, calcium flux, EC20 dopamine potentiation; hit rate 0.34% among 340,000;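 active means potentiation over 3 SD above the plate norm, cut at about 30% in these data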
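Tetracycline-induced HEK293 T-REx cells force-coupled to calcium signalling expressed D2; compounds were pin-added after a 10 s baseline, read kinetically 180 s, then an EC20 dopamine challenge followed with a further 180 s calcium read.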
Hits are given with their value; n = inactive; u = inconclusive; x = no result given; ! = a repeat was not active.

SMILES	D2 antag	D2 ag-1	D2 PAM-1	D2 ag-2	D2 PAM-2
Cc1ccc(C)c(NC(=O)Cn2ncc3c(C)n(Cc4ccc(F)cc4)c(C)c3c2=O)c1	x	x	x	n	n
O=C(Nc1nnc(S(=O)(=O)N2CCOCC2)s1)c1ccccc1F	n	n	n	n	n
O=C(C1CCN(c2nnc(-n3cccc3)s2)CC1)N1CCN(Cc2ccc3c(c2)OCO3)CC1	31.5	n	n	71.4	n
CCn1nnc(NC(=O)c2ccco2)n1	69	n	n	n	n
COc1cc(OC)cc(C(=O)NCC(=O)Nc2ccc(OC)c(Cl)c2)c1	36.8	n	n	n	n
CC(C)NC[C@H](O)c1ccc(O)c(O)c1	n	n	n	n	n
CCOC(=O)c1ccc(NC(=O)C(CC)Sc2nc3ncccc3[nH]2)cc1 (stereo unspecified)	x	x	x	n	n
COCCCNCCCCOc1ccc(Br)cc1Cl	65	n	n	n	n
CC(C)c1nn2c(=O)cc(COC(=O)c3cccs3)nc2s1	x	x	x	n	n
CCCNC(=O)C1CCC(Cn2c(=O)c3sccc3n(CC(=O)NCc3cccc(OC)c3OC)c2=O)CC1 (stereo unspecified)	x	x	x	x	n
Cc1ccc(S(=O)(=O)NNC(=O)CCC(=O)Nc2ccc(C)c(C)c2)cc1	31.5	n	n	n	n
Cc1ccc(C(C(=O)NC2CCCCC2)N(Cc2ccco2)C(=O)Cc2c[nH]c3ccccc23)o1 (stereo unspecified)	36	n	n	n	n
CCCOc1ccc(N)cc1N	n	n	66	n	n
COc1ccc(C(=O)Oc2cc(N)n(S(=O)(=O)c3ccc(C)cc3)n2)cc1	38.4	n	n	n	n
CN(C)CCCN1C(=O)c2cccc3c([N+](=O)[O-])ccc(c23)C1=O	n	u	63	n	n
CN(CCCNC(=O)C1CCC(=O)N1Cc1ccccc1Cl)c1ccccc1 (stereo unspecified)	n	n	n	n	n
Cc1[nH]n2c(=O)cc(Cc3ccccc3)nc2c1C#N	42	n	n	n	n
CC(C(=O)OCC(=O)c1ccc(Br)cc1)N1C(=O)C2C3C=CC(C3)C2C1=O (stereo unspecified)	n	n	n	n	32
Cc1ccc(C2CC(=O)N(Cc3ccc(F)cc3)c3c2c(C)nn3-c2nc(C)cc(C)n2)cc1 (stereo unspecified)	x	x	x	n	n
CC(C)(C)c1ccc(/C=N/NC(=O)c2ccccn2)cc1	n	n	n	n	n
Cc1sc(NC(=O)CCC(=O)O)c(C(N)=O)c1-c1ccccc1	47	n	n	n	n
OC(COc1ccc(Cl)cc1)CN1CCC(Cc2ccccc2)CC1 (stereo unspecified)	n	n	n	n	n
CCCCn1c(N)nc2ccccc21	31	n	n	n	n
O=C(c1nc2ncccn2n1)N1CCN(c2ccc(F)cc2)CC1	n	n	n	n	30.6
CCOC(=O)CSc1nnc(-c2cccs2)n1-c1ccccc1	n	n	n	n	32
SMILES	D2 antag	D2 ag-1	D2 PAM-1	D2 ag-2	D2 PAM-2
CCOC(=O)c1c(C)[nH]c(N=Nc2ccc(C)cc2)c1C	n	n	n	n	n
COc1cc(NC(=O)c2cc(-c3cccc(OC)c3)n[nH]2)cc(OC)c1	x	x	x	n	n
COc1cccc(Nc2nc3c(S(=O)(=O)c4cc(C)ccc4C)nnn3c3ccsc23)c1	x	x	x	n	n
CSc1cccc(NC(=O)C2CCCN(C(=O)c3cnn(-c4ccc(F)cc4)c3-n3cccc3)C2)c1 (stereo unspecified)	x	x	x	n	n
O=C(COC(=O)C1CCN(S(=O)(=O)c2cc([N+](=O)[O-])ccc2Cl)CC1)Nc1ncc(Cl)cc1Cl	n	n	70.4	n	n
Cc1cc(/C=C2/C(=O)N(C)C(=S)N2C)ccc1N1CCCC1	n	n	n	31.9	n
O=C(Nc1ccccc1)c1nc[nH]c1C(=O)NCCNC(=O)c1[nH]cnc1C(=O)Nc1ccccc1	x	u	61	x	x
COc1cccc(C2=NS(=O)(=O)N(C)C(C(=O)Nc3cccc(O)c3)=C2)c1	x	x	x	n	n
C=CCn1c(Sc2ccccc2)nc2c1c(=O)[nH]c(=O)n2C	n	n	n	n	n
N/C(=N\OC(=O)c1ccc(Br)cc1)c1cccc([N+](=O)[O-])c1	n	n	u	n	n
CCOC(=O)C1C(=O)NC(c2ccccc2)=NC1c1cccc(Br)c1 (stereo unspecified)	55	n	n	n	n
Cc1ccc(N2CCN(CC(O)COc3ccccc3)CC2)cc1 (stereo unspecified)	39	n	n	n	n
CCOC(=O)c1sc(NC(=O)CSc2n[nH]c(-c3ccc(Cl)cc3Cl)n2)c(C#N)c1C	n	n	n	n	31
CCOC(=O)CSc1nc(C)nc2c1sc1nc(C)c(C(C)=O)c(-c3ccc(OC)cc3)c12	39.6	n	n	n	n
COc1ccc(Nc2nnc(-c3ccc(C)c(S(=O)(=O)N4CCOCC4)c3)c3ccccc23)cc1	x	x	x	n	n
COc1cccc(-n2c(SCC(N)=O)nc3ccccc3c2=O)c1	n	n	n	n	n
CCOC(=O)c1ccc(NC(=O)CCc2c(C)nc3c(c(C)nn3-c3ccccc3)c2C)cc1	x	x	x	n	n
Cc1cc(-n2c(C)cc(C(=O)COc3ccc(F)c(F)c3)c2C)no1	30	n	n	n	n
COc1cccc2c1[C@@H]1CN(CCCCn3c(=O)[nH]c4c(sc5ncc(-c6ccccc6)nc54)c3=O)C[C@@H]1CO2	56	n	n	n	n
COc1ccc(CNC(=O)c2ccc(CSc3nc4ccncc4n3Cc3ccccc3F)cc2)cc1	x	x	x	n	n
CC(C)OCCCNC(=O)Cc1ccc(F)cc1	57	n	n	n	n
O=C(NC1CCN(Cc2ccccc2)CC1)c1ccccc1OCc1ccccc1Cl	84.5	n	n	n	n
CN(C)S(=O)(=O)N(CC(=O)NCCSCc1ccccc1)c1ccccc1	n	n	n	n	84.6!
CC(=O)SCC[N+](C)(C)C	36	n	n	n	n
CCN1CCN(c2nc(-c3ccccc3Cl)nc3ccccc23)CC1	38	n	n	n	n
O=C(O)CCCCCCCCc1cn(Cc2ccc(C(=O)c3ccccc3)cc2)nn1	42	n	n	n	n
CCC(C(=O)Nc1cc(OC)ccc1OC)n1c(C)c2cnn(-c3ccccc3)c(=O)c2c1C (stereo unspecified)	x	x	x	n	n

High-throughput results from PubChem.
